# Reference: PubChem BioAssay (NCATS)
# Records with an inconclusive call do not appear. Entries that show only a call come without a potency. Values without a mark were called inactive. Active and inactive are the calls of the source. The call rests on the fitted dose curve; in most records, active means well fitted curve in the direction sought with a large enough effect; inconclusive means small, poorly fitted or top-dose-only effect, or another doubt; inactive means no such curve, though single readings can be large; an effect the other way counts as inactive or inconclusive.
# Columns and labels:
# [1] = target: Cytochrome P450 3A7 (Homo sapiens) (UniProt P24462); experiment: Cytochrome P450 family 3 subfamily A member 7 (CYP3A7) small molecule antagonists: luciferase biochemical qHTS assay (AID 1963596)
# Sequence of Cytochrome P450 3A7 (Homo sapiens) (P24462 whole entry, looked up): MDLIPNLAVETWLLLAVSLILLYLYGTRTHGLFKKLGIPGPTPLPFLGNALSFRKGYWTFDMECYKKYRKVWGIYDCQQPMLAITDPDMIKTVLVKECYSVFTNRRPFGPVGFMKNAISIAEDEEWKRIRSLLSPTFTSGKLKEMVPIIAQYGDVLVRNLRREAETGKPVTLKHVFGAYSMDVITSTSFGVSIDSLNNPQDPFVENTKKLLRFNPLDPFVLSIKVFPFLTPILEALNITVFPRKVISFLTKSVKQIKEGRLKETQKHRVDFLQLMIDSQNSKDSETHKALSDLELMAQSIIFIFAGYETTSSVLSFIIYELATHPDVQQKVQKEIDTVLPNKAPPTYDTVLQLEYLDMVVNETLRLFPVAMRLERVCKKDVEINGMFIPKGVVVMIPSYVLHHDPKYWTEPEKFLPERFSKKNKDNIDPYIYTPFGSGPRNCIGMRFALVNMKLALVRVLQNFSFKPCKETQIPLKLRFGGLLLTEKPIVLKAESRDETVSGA
# Summary of the method: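 Luminescence from luciferin released by CYP3A7 from a proluciferin substrate, read 20 min after detection reagent. Compound and enzyme-substrate mix sat 10 min before NADPH regeneration solution; reaction ran 1 h at room temperature.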
# [2] = Viability qHTS for spleen associated tyrosine kinase inhibitor (SYKi) naive MV4-11 cells (AID 1963823)
# Summary of the method: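 CellTiter-Glo luminescence, 10 min room-temperature incubation, gave viability. Cells: naive MV4-11 (500/well), treated 72 hr at 37 C, 5% CO2.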
# Further: nearly all actives have a fitted effect of over 40% in size.
# Potency means the concentration at half of the fitted maximal effect.
structure (smiles),measurement,setting,value
O=C(O)C1CSC(C(=O)O)N1 (stereo unspecified),Potency,[1],inactive
CC(C)c1ccc(-n2ncc3c(=O)n(CC(=O)Nc4cc(F)ccc4Cl)cnc32)cc1,Potency,[1],inactive
Cc1ccc(C)c(NC(=O)Cn2cc(C(=O)c3ccco3)c3ccccc32)c1,Potency,[1],inactive
CCCCC(O)c1ccccc1 (stereo unspecified),Potency,[1],inactive
C=CS(=O)(=O)O,Potency,[1],inactive
CC(C)(C)NCCCNC(=O)c1cccc(Br)c1,Potency,[1],inactive
S=C=Nc1ccc(N=C=S)cc1,Potency,[1],inactive
Nc1nccs1,Potency,[1],inactive
N=C(N)n1cccn1,Potency,[1],inactive
Cc1c(C)n(CCN(C)C)c2ccc(C(=O)OCCN(C)C)cc12,Potency,[1],inactive
O=[N+]([O-])c1cn2c(n1)OC[C@@H](OCc1ccc(-c3ccc(OC(F)(F)F)cc3)nc1)C2,Potency,[1],inactive
O=C1CSc2ccccc2N1Cc1cccc(C(F)(F)F)c1,Potency,[1],inactive
COCC(=O)N1CCc2cc(-c3csc(NC(=O)c4cc(OC)cc(OC)c4)n3)ccc21,Potency,[1],inactive
NC(=O)c1ncn(C2OC(CO)C(O)C2O)n1 (stereo unspecified),Potency,[1],inactive
CC(=O)O[C@@H]1C(=O)O[C@@H]2[C@H]1OC(=O)[C@@H]2OC(C)=O,Potency,[1],inactive
O=C(Cn1c(=O)n(-c2ccc(Cl)cc2)c(=O)c2oc3ccccc3c21)Nc1ccccc1,Potency,[1],inactive
O=c1[nH]ccc2cc(OC3CCNCC3)ccc12,Potency,[1],inactive
O=C(Nc1cccc(C2=NCCN2)c1)Nc1cccc(C2=NCCN2)c1,Potency,[1],inactive
COc1ccc(-c2nc3n(n2)C(c2ccc(OC)c(OC)c2)C(C(=O)Nc2cccnc2)=C(C)N3)cc1 (stereo unspecified),Potency,[1],inactive
Oc1ccc(C2(c3ccccc3F)CCC(F)(F)CC2)cc1,Potency,[1],5.01 µM (active)
Cc1ccccc1NC(=O)Nc1ccc(CN2C(=O)N([C@@H](CC(C)C)C(=O)N[C@@H](CC(=O)O)c3ccccc3)C(=O)C2(C)C)cc1,Potency,[1],inactive
COC(=O)CCC[N+](C)(C)C,Potency,[1],inactive
Fc1ccc(-c2nc(-c3c(F)cccc3F)[nH]c2-c2ccncc2)cc1,Potency,[1],inactive
CC(CCC(=O)O)C1CC[C@H]2C3[C@H](O)C[C@@H]4C[C@H](O)CCC4(C)[C@H]3C[C@H](O)C12C (stereo partly specified),Potency,[1],inactive
CCCCCCCCCC(=O)O,Potency,[1],inactive
CC(C)(C)NS(=O)(=O)c1cncc(-c2cc(F)c3nc(N)nn3c2)c1,Potency,[1],inactive
Nc1ccn(C2O[C@H](CO)[C@@H](O)[C@@H]2O)c(=O)n1 (stereo partly specified),Potency,[1],inactive
COc1ccc(-n2[nH]c(=O)c3[nH]c4cc(Cl)ccc4c(=O)c3c2=O)c(C)c1,Potency,[1],inactive
Cc1cc(OCCCS(C)(=O)=O)cc(C)c1-c1cccc(COc2ccc3c(c2)OCC3CC(=O)O)c1 (stereo unspecified),Potency,[1],inactive
Cc1nc(NC(=O)N2CCCC2C(N)=O)sc1-c1csc(C(C)(C)C)n1 (stereo unspecified),Potency,[1],inactive
N#Cc1cc(C2=Nc3ccc(Br)cc3NC(=O)C2)ccn1,Potency,[1],inactive
O=[N+]([O-])c1ccc(Oc2ccc(N=C=S)cc2)cc1,Potency,[1],2.39 µM (active)
Cc1cccc(NC(=O)Cn2c(=O)n(Cc3ccc(C(=O)NCc4ccc5c(c4)OCO5)cc3)c(=O)c3ccccc32)c1,Potency,[1],inactive
CCN(CCCO)CCCOc1ccc2c(Nc3cc(CC(=O)Nc4cccc(F)c4)[nH]n3)ncnc2c1,Potency,[1],14.1 µM (active)
CCCCCCCCCCCCCCCCNc1ccc(C(=O)O)cc1,Potency,[1],inactive
OC[C@H]1O[C@@H]2O[C@H]3[C@H](O)[C@@H](O)[C@@H](O[C@H]4[C@H](O)[C@@H](O)[C@@H](O[C@H]5[C@H](O)[C@@H](O)[C@@H](O[C@H]6[C@H](O)[C@@H](O)[C@@H](O[C@H]7[C@H](O)[C@@H](O)[C@@H](O[C@H]1[C@H](O)[C@@H]2O)O[C@@H]7CO)O[C@@H]6CO)O[C@@H]5CO)O[C@@H]4CO)O[C@@H]3CO,Potency,[1],inactive
COc1ccc2cc(Br)ccc2c1,Potency,[1],inactive
CCc1cnc(N2CCC(c3nc(COc4ccc(-n5cnnn5)cc4)cs3)CC2)nc1,Potency,[1],inactive
Cc1ccc(S(=O)(=O)Nc2nc3n(n2)C(c2ccc(F)cc2)C=C(c2ccccc2)N3)cc1 (stereo unspecified),Potency,[1],inactive
Cc1cccc(C)c1NC(=O)C(C)N (stereo unspecified),Potency,[1],inactive
CO/N=C(\C(=O)N[C@@H]1C(=O)N2C(C(=O)O)=C(COC(C)=O)CS[C@H]12)c1csc(N)n1,Potency,[1],inactive
C[C@@H](Nc1cc(NS(=O)(=O)N2CCC2)nc(SCc2cccc(F)c2F)n1)[C@@H](O)CO,Potency,[1],inactive
same,Potency,[2],inactive
NC(=O)C(CCC(F)(F)F)N(Cc1ccc(-c2ncon2)cc1F)S(=O)(=O)c1ccc(Cl)cc1 (stereo unspecified),Potency,[1],inactive
CNC1CN(c2ccc3c(=O)c(C(=O)O)cn(-c4nccs4)c3n2)CC1OC (stereo unspecified),"activity change, negative = inhibition",[1],23% [at 11.5 µM]
same,Potency,[2],0.422 µM (active)
